In PubChem BioAssay AID2315 (National Center for Advancing Translational Sciences (NCATS), 2010) one finds inhibition data, which are given here for 64 molecules.

The whole screen tested about 290,000 compounds, of which about 27,000 (9.3%) were called active. Rule as the data show it: active = inhibition mostly above about 28% (no sharp cut-off); inactive = mostly below about 43%. The list comes from a sample in which actives are over-represented; it also holds similar structures and randomly drawn compounds.

The assay is described as follows: A qHTS for Small Molecule Inhibitors of Shiga Toxin. Also: 0% is about no effect. Conditions: Vero cells, Shiga toxin protein synthesis inhibition reporter; at 38.7 µM, active compounds read high.
Take `CC(C)(C)NC(=O)NC(=O)COC(=O)Cc1ccc(Cl)cc1Cl`: the inhibition was 16.6% (inactive).

For the molecule `Cc1cc(/C=C2/C(=N)N3C(=NC2=O)SN=C3S(C)(=O)=O)c(C)n1-c1ccccc1`, the inhibition is 98% (active).

As to `Cc1cccc(NS(=O)(=O)c2ccc(C(=O)NCC(C)(C)N3CCOCC3)cc2)c1C`, the inhibition was -13% (inactive).

With `CCOCCCNC(=O)C(NC(=O)CNC(=O)c1ccccc1)c1ccc(OC)cc1` (centres undefined), the inhibition was -6.33% (inactive).

For `COc1ccccc1N1CCN(S(=O)(=O)c2ccc(Cl)cc2)CC1`, the inhibition was -2.2% (inactive).

Consider `CCC(=O)NC(=Nc1nc2ccccc2s1)NC(=O)CC`, for which the inhibition is 57.8% (active).

For the molecule `CC1CCN(C(=O)/C(=C\c2ccccc2F)NC(=O)c2ccccc2)CC1`, the inhibition is -2.65% (inactive).

Take `Cn1c(CCN2CCCCCC2)nc2cc(NC(=O)Nc3ccccc3)ccc21`: the inhibition is 73.3% (active).

In the case of `Oc1ccccc1CN1CCN(C(c2ccccc2)c2ccccc2)CC1`, the inhibition was -6.21% (inactive).

As to `COc1ccccc1N1CC(C(=O)Nc2nnc(SCC(=O)NCC3CCCO3)s2)CC1=O` (centres undefined), the inhibition is -8.54% (inactive).

As to `COc1ccc(CN2CCN(C(=O)CCC(=O)Nc3nnc(C(C)C)s3)CC2)cc1F`, the inhibition was -3.9% (inactive).

On to `CC(C)Cn1c(=O)c2ccccc2n2c(CCC(=O)NCc3ccccn3)nnc12`, for which the inhibition was 17.2% (inactive).

Consider `CN(C)c1nc(NN)nc(Nc2ccc(F)cc2)n1`, for which the inhibition is -6.82% (inactive).

Regarding `COc1ccc(Nc2ncnc3sc(-c4ccccc4)cc23)c(OC)c1`, the inhibition is 4.65% (inactive).

`Cc1cccc(-n2cnc(C(=O)NNC(=S)Nc3ccccc3)c2)n1`: the inhibition is -10.7% (inactive).

As to `Cc1cc(Cl)nc(NC(=O)Nc2cccc(Cl)c2)n1`, the inhibition was 61.3% (inactive).

Turning to `CC(C)Cn1cnc2c1c(=O)n(CC(=O)NN)c(=O)n2Cc1ccccc1`, the inhibition was -7.02% (inactive).

On to `CCN(CC)CCCNC(=S)N(CCO)Cc1cc2cc3c(cc2[nH]c1=O)OCO3`, for which the inhibition is -4.73% (inactive).

On to `CC(=O)Cn1cnc2c(cnn2-c2ccccc2)c1=O`, for which the inhibition was 34.2% (active).

Take `CC1CCC(NC(=O)C2c3ccccc3C(=O)N2Cc2ccc3c(c2)OCO3)CC1` (centres undefined): the inhibition was 15.2% (inactive).

On to `CCOc1ccccc1NS(=O)(=O)c1cc2c3c(c1)C(C)C(=O)N3CCC2` (centres undefined), for which the inhibition is -4.9% (inactive).

Take `CCn1c(SCC(=O)Nc2ccc3c(c2)OCCO3)nnc1-c1ccncc1`: the inhibition is 24.3% (inactive).

On to `CCOc1ccc(C(=O)NC(=S)Nc2ccc(NC(=O)C(C)C)cc2)cc1[N+](=O)[O-]`, for which the inhibition was -4.8% (inactive).

With `O=C(CNC(=O)OCc1ccccc1)NC1CCCCNC1=O` (centres undefined), the inhibition was -7.21% (inactive).

On to `COc1ccc(-n2nc(C(=O)NCC(=O)N3CCCCCC3)c3ccccc3c2=O)cc1Cl`, for which the inhibition was -9.59% (inactive).

For the molecule `Cc1cccc(OC(=O)c2sc3ncn(C)c(=O)c3c2C)c1`, the inhibition was 67.1% (active).

With `Cc1nn(C(C)C(=O)N2CCOCC2)c(=O)c2nn(-c3ccccc3)c(C)c12` (centres undefined), the inhibition was -9.86% (inactive).

For the molecule `O=C(Nc1c2c(nn1-c1ccccc1)CS(=O)(=O)C2)C1CCCC1`, the inhibition was -3.43% (inactive).

For the molecule `CC(=C1C(=O)c2ccccc2C1=O)N1CCN(c2ccccn2)CC1`, the inhibition was 2.68% (inactive).

As for `CC(=O)C1=C(O)C(=O)N(c2ccc(Br)cc2)C1c1ccc([N+](=O)[O-])cc1` (centres undefined), the inhibition is -5.69% (inactive).

On to `CC(C)NS(=O)(=O)c1ccc(OCC(=O)Nc2ccc3c(c2)OCCO3)cc1`, for which the inhibition was -9.12% (inactive).

Consider `Cc1cccc(NC(=O)CCn2c(=O)oc3ccccc32)c1`, for which the inhibition was 63.6% (inactive).

Regarding `CCOc1ccc(CN2CCN(Cc3c[nH]c4ccccc34)CC2)cc1`, the inhibition is -7.52% (inactive).

For `CC1CN(C(=O)CCC(=O)NCc2cccnc2)c2ccccc2O1` (centres undefined), the inhibition is -5.3% (inactive).

For the molecule `Nc1scc(-c2ccncc2)c1Cl`, the inhibition is 64.7% (active).

As for `COc1ccc(-c2noc(CCCC(=O)NC3CCCC3)n2)cc1OC`, the inhibition is -6.44% (inactive).

For the molecule `COc1ccc(CC(=O)NC(C)CCc2ccccc2)cc1` (centres undefined), the inhibition was -4.86% (inactive).

`Cc1[nH]n(C(N)=S)c(=O)c1N=Nc1ccc(Cl)cc1Cl`: the inhibition was 44.3% (active).

Consider `Cc1cccn2c(=O)c3cc(C(=O)NCC4CCCO4)c(=N)n(Cc4ccc(F)cc4)c3nc12` (centres undefined), for which the inhibition is -2.34% (inactive).

For `COc1ccc(C(=O)N2CCCN(C)CC2)c(OC)c1`, the inhibition is -2.8% (inactive).

On to `CN(C(=O)COc1ccccc1)c1nnc(-c2ccncc2)s1`, for which the inhibition is 3.11% (inactive).

Turning to `COc1ccc(Nc2nc(N)nc(CSC(=S)N3CCC(C)CC3)n2)cc1`, the inhibition was 76.8% (active).

On to `Cc1ccc(N(Cc2cc(=O)[nH]c3ccccc23)C(=O)CCl)cc1`, for which the inhibition was -5.41% (inactive).

Turning to `Cn1c(NN)nc2sc3c(c2c1=O)CCC3`, the inhibition was 12.5% (inactive).

With `CCCCCN1CC(O)=C(c2nc(-c3ccc(Cl)cc3)cs2)C1=N`, the inhibition was 23.2% (inactive).

Take `CCOC(=O)c1sc(NC(=O)c2sc(C)nc2C)nc1C`: the inhibition was 30.3% (inactive).

For `CC(=C/c1ccccc1)/C=N/NC(=O)c1cc(C)oc1C`, the inhibition was 0% (inactive).

Turning to `COc1ccc(NC(=O)COc2ccc(C(=O)c3ccc(F)cc3)cc2)cc1S(N)(=O)=O`, the inhibition was -4.25% (inactive).

Consider `OCCC1CN(Cc2cnc(-c3ccccc3)s2)CCN1CCc1ccccc1` (centres undefined), for which the inhibition is -10.1% (inactive).

In the case of `CC1CCCC(NC(=O)CN2CCN(Cc3ccc(Cl)cc3)C2=O)C1C` (centres undefined), the inhibition was -12.5% (inactive).

Turning to `COc1cc(NC(=O)C2CC(c3ccccc3O)=NO2)c(OC)cc1Cl` (centres undefined), the inhibition is -12.3% (inactive).

As to `CCOc1ccc(NC(=O)CN2CCN(CC(=O)Nc3ccc(OC)cc3)CC2)cc1`, the inhibition is -3.78% (inactive).

On to `COc1cccc(NC(C)=[N+](C)CCNS(=O)(=O)c2ccc(Cl)cc2)c1`, for which the inhibition was 119% (active).

Regarding `CC(c1ccccn1)N(C)C(=O)c1ccc2nc(Cc3cccc(Cl)c3)oc2c1` (centres undefined), the inhibition is 73.2% (active).

On to `Cc1cc(C)cc(N(CC(=O)NC2CCCC2)C(=O)CCC(=O)Nc2cc(C)on2)c1`, for which the inhibition is -3.5% (inactive).

On to `CCOc1ccc(CCNC(=O)Nc2ccccc2)cc1OCC`, for which the inhibition was 7.13% (inactive).

On to `CCc1nnc(NC(=O)c2sc3nc(C)cc(COC)c3c2N)s1`, for which the inhibition is 53.1% (inactive).

Consider `Cc1c(C)c(C)c(S(=O)(=O)N2CCC3(CC2)OCCO3)c(C)c1C`, for which the inhibition is -4.05% (inactive).

For `COc1ccc(S(=O)(=O)n2nc(C)c(S(=O)(=O)N3CCOCC3)c2C)cc1`, the inhibition was 13.2% (inactive).

Regarding `C=CCN(C(=O)Nc1ccc2c(c1)nc(C)n2C)c1ccccc1`, the inhibition is 46.7% (active).

Consider `Cn1nnc(NC(=O)CSc2ncn[nH]2)n1`, for which the inhibition is -18.1% (inactive).

On to `CN(C(=O)C1CCN(c2ncnc3c2nc2n3CCCCC2)CC1)C1CCCCC1`, for which the inhibition is -2.24% (inactive).

Take `Nc1nonc1C(=O)NCCc1ccccc1`: the inhibition is 66.7% (active).

Regarding `Cc1ccccc1NC(=O)NCc1ccco1`, the inhibition is 18.7% (inactive).
